Several values for one entry are separate records, joined by “and”; a condition that tells them apart may be missing. Identical values can stand only once. The campaign covered roughly 390,000 compounds. About 17,000 (4.4%) were called active. About 8% were inconclusive and are not listed. The sample holds actives, similar compounds and a random draw of the others, so the mix is not that of the screen. Calls follow the shape of the dose curve; as a rule, active = well fitted inhibition curve with a large enough effect; inconclusive = small, poorly fitted or top-dose-only effect; inactive = no such curve, though single readings can be large or run the other way.
Target: Lysine-specific demethylase 4A (Homo sapiens) (UniProt O75164)
Test: qHTS Assay for Inhibitors of JMJD2A-Tudor Domain; also: nearly all actives have a fitted effect of over 50% in size
Details: AlphaScreen JMJD2A-Tudor / H3K4me3 peptide binding; series mostly up to 114 µM; activity change, negative = inhibition: at the top concentration
% is scaled to controls: 0 for no effect and ±100 for the full control effect; potency is read from the fitted curve at half-maximal effect.

Lysine-specific demethylase 4A (Homo sapiens), sequence (O75164 whole entry, looked up, the tested form may be a part): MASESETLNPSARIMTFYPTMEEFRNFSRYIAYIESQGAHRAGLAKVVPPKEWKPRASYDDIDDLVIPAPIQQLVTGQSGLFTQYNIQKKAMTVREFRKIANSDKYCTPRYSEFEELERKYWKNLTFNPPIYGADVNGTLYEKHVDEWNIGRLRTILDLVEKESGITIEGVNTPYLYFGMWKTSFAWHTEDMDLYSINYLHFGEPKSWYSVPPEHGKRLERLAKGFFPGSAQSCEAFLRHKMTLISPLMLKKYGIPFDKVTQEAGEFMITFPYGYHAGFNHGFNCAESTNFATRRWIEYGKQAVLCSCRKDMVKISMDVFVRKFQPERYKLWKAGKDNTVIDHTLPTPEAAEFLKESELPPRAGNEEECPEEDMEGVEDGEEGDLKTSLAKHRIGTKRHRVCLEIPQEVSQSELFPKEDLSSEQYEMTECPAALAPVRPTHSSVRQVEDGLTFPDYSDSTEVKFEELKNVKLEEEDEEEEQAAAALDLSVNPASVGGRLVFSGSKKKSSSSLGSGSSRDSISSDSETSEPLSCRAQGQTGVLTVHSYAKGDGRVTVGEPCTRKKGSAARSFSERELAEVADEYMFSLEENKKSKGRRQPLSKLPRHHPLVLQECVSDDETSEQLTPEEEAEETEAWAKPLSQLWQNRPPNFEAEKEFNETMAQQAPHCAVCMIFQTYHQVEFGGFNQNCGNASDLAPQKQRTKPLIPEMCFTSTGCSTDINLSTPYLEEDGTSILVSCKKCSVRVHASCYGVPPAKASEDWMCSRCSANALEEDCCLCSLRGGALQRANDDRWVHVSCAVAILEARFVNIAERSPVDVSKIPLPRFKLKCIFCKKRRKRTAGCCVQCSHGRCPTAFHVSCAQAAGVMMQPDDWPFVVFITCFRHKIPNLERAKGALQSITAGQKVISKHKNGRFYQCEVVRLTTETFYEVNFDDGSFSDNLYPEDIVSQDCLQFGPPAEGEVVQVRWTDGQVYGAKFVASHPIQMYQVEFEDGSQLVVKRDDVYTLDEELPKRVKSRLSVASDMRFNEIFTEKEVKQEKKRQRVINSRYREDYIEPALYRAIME

Activity change, negative = inhibition, inactive:
COc1ccc(NC(=O)[C@H](NC(=O)[C@@H]2Cc3ccccc3CN2)c2ccccc2)cc1 -9.09%
CC(C)c1ccc2oc(-c3cc(NC(=O)c4cccs4)ccc3Cl)nc2c1 -2.99%
Cc1ccc(S(=O)(=O)N(Cc2nc(-c3ccc(Cl)cc3)no2)C2CCCCC2)cc1 13.2%
COCCn1c(CCC(=O)Nc2cc(C)ccc2C)nc2cccnc21 -15.1%
COc1ccc(CCOC2OC(CO)C(OC(=O)/C=C/c3ccc(O)c(OC)c3)C(O[C@H]3O[C@@H](C)[C@H](O)[C@@H](O)[C@H]3O)C2O)cc1O (some centres undefined) -23.8%
N#CN1CCC(NC(=O)c2ccc(F)cc2)CC1 -14.4%
CCCCN(CC)CCCNC(=O)c1nn(C)c2c1CSc1ccccc1-2 6.62%
O=C(Nc1ccccc1Cl)N1CCC(CN2CCCC2)CC1 -21.8%
O=C(NCc1ccccc1Cl)C1=Cc2cc(Br)ccc2OC1 1.6%
Cc1ccc2[nH]c(=O)c(-c3nc4c(C)cccn4c3NCc3ccco3)cc2c1 -23.3% [at 11.4 µM]
Cc1ccc(C(=O)Nc2ccc(OCc3cc(=O)n4c5c(sc4n3)CCCC5)cc2)cc1 6.29%
COc1cccc(CNC(=O)c2cc(=O)[nH]c3ccc(S(=O)(=O)N4CCCCC4)cc23)c1 0.683%
O=C(CCC(=O)NNc1nc2ccccc2c2nc(-c3ccccc3)nn12)NCCCN1CCCC1=O -12.6%
Cn1nnnc1Sc1ncnc2scc(-c3ccccc3[N+](=O)[O-])c12 -17.8%
CNc1ccc(-c2nc(-c3ccccc3C)no2)cc1[N+](=O)[O-] -1.66%
Cc1cc(F)ccc1S(=O)(=O)N1CCCOC1CNC(=O)C(=O)NCCC1=CCCCC1 (centres undefined) -9.67%
CCOC(=O)c1nnn2c3ccccc3c(=O)n(C)c12 -7.58%
CN(c1ccccc1)S(=O)(=O)c1ccc2[nH]c(=O)[nH]c2c1 -18.4%
COc1ccc(C2C(C#N)=C(N)N(c3ncn[nH]3)C3=C2C(=O)CCC3)cc1 (centres undefined) -18% [at 11.4 µM]
CC(=O)N1CCN(C(=O)c2cc(-c3ccc(C)o3)nc3ccccc23)CC1 -10.9%
CC(=O)c1ccc(NC(=O)C2CC(=O)Nc3nc4ccccc4n32)cc1 (centres undefined) -17.3%
O=C(Nc1nnc(Cc2ccc(Cl)cc2)s1)c1ccncc1 -12.5%
CCOc1ccc(N(CC)S(=O)(=O)N2CCCC(C(=O)NCc3ccc(Cl)cc3)C2)cc1 (centres undefined) -9.16%
O=C(CC1N=C2c3ccccc3N=C(SCc3ccc(F)cc3)N2C1=O)NCc1cccs1 (centres undefined) -21%
Cc1ccccc1NC(=O)Cn1cc(C(=O)c2cccs2)c2ccccc21 9.97%
CCOC(=O)C1CCN(C(c2ccc(F)cc2)c2sc3nc(-c4ccco4)nn3c2O)CC1 (centres undefined) 0%
COc1cccc2cc(-c3cc(=O)oc4cc(C)c(O)cc34)oc12 -21.7%
CC(C)(C)c1ccc(/C=C/C(=O)Nc2ncccn2)cc1 -11.9%
COc1ccccc1NC(=O)c1sc2nc(C)c(C(=O)Nc3ccc(Cl)cc3)c(-c3ccc(Br)cc3)c2c1N -2.39%
CCCCOc1ccc(C(C)(O)CCN2CCOCC2)cc1 (centres undefined) -11.1%
O=S(=O)(Nc1ccc2nc(-c3cccc(Cl)c3)oc2c1)c1ccccc1 -16.6%
COc1cc(C(=O)Nc2ccc(OCc3cc(=O)n4ccc(C)cc4n3)cc2)cc(OC)c1OC -2.6%
COc1ccc(N2CCC(N3CCN(C)C(CCO)C3)CC2)cc1 (centres undefined) -3.23%
CCCN(C(=O)Cn1ncc2c([nH]c3ccc(C)cc32)c1=O)c1ccccc1C -26.2%
COc1ccc(C)cc1Nc1nc2ccccc2c2nnc(C)n12 -0.685%
O=C(Nc1nc2c(s1)CCCC2)c1ccccc1F -14.9%
COc1ccccc1N1CCN(C2C(=O)c3ccccc3N2C(C)=O)CC1 (centres undefined) -22.4%
CCOc1ccccc1NC(=O)Cn1c2ncccc2c(=O)n1-c1ccc(C)c(C)c1 -11.4%
COc1ccc(Cl)cc1NC(=O)c1sc2nc3c(cc2c1N)CN(C)CC3 -8.42%
CCc1cccc(NC(=O)CSc2nccn2C)c1 -5.6%
CCC(c1nnnn1C1CCCC1)N1CCN(C(=O)c2ccco2)CC1 (centres undefined) -20.8%
CCOC(=O)C1(CCOc2ccccc2)CCN(Cc2ccc(C#CCCO)cc2)CC1 -15.1%
Cc1cccn2c(=O)c3cc(C(=O)NC(C)c4ccccc4)c(=N)n(CCCO)c3nc12 (centres undefined) -10%
COCCCNC(=O)c1ccc(NC(=O)c2nsc3ccccc23)cc1 5.52%
COc1cc(C)ccc1OCCSc1nc2ccc(NC(=O)c3ccc(C)cc3)cc2s1 5.63%
COc1cc(/C=C/C(=O)Nc2ccc(OC)c(S(=O)(=O)N3CCOCC3)c2)ccc1OCC#N -21.4%
Cc1ccccc1Nc1nc(N)nc(CSc2ccccc2)n1 -23.1%
S=c1nc2ccccc2c2nc(-c3cccnc3)[nH]n12 -17.6% [at 11.4 µM]
C#CC(CCN1CCCCC1)(OC)c1ccccc1 (centres undefined) -6.8%
CCc1ccc(NC(=O)N2CCN(C(=O)c3nsc4ccccc34)CC2)cc1 -27.9%
O=C(CN1C(=O)/C(=C\c2ccc(C(F)(F)F)cc2)Sc2ccccc21)NCc1ccco1 -13.2%
O=C(c1cccs1)c1cn(CCOc2ccc(Cl)cc2)c2ccccc12 -16.5%
O=C(Nc1ccc2nc(SCCOc3ccccc3)sc2c1)c1ccco1 -11.9%
CCN(Cc1ccccc1)S(=O)(=O)c1ccc2c(c1)CCCN2C(C)=O -0.968%
CCc1ccc(N(CC)c2ncnc3nc[nH]c23)cc1 -11.3%
COc1ccc(Cl)cc1NC(=O)CCn1c(=O)c2cccn2c2ccccc21 -13.8%
COc1ccc(C(=O)COC(=O)CCCC(=O)Nc2cc(C(F)(F)F)ccc2Cl)cc1 17%
COc1ccc(Cl)cc1NC(=O)CSc1nc2ccccc2c2nc(-c3ccccc3)nn12 -16.3%
CNc1nnc(-c2ccco2)s1 -1.99%
Oc1oc(-c2ccccc2Br)nc1/C=N/c1ccccn1 -28.1%
COc1ccccc1-n1ccnc1SCC(=O)NC(C)(C)C -6.01%
COc1cc(OC)c(C(=O)Nc2ccccc2-c2ccccc2)cc1OC -24%
CC(=O)NC(Cc1ccccc1)C(=O)NC1CCN(c2ncccc2[N+](=O)[O-])CC1 (centres undefined) -12.3%
Cc1nnc(OCC(=O)NCCC2=CCCCC2)c2ccccc12 -1.23%
CCOC(=O)c1c(N)n(-c2cccc(C)c2C)c2nc3ccccc3nc12 -12.1%
CCOc1ccccc1C(=O)NCc1ccc2c(c1)CCN2C(=O)c1ccc(F)cc1 -6.33%
COc1ccc(S(=O)(=O)NCc2cccn2Cc2cccc(C)c2)cc1Cl -25.2%
CCN1CCN(C(=O)N[C@@H](C(=O)N[C@@H]2C(=O)N3C(C(=O)O)=C(CSc4nnnn4C)CS[C@H]23)c2ccc(O)cc2)C(=O)C1=O -11%
COc1ccccc1CNC(=O)c1ccc(CS(=O)c2ccccc2Cl)o1 (centres undefined) 8.79%
COc1ccc(C(=O)Nc2onc3c2CCCC3)cc1 -17.7%
CCOc1ccc(C(=O)N2CCN(CCc3ccccn3)CC2)cc1 -17.5%
CCOC(=O)c1ccccc1NC(=O)c1nn(-c2ccc(OC)c(Cl)c2)c(=O)c2c1c1ccccc1n2C 0%
COc1ccc(CNC(=O)c2cc3c(=O)[nH]c4ccccc4c3s2)cc1 4.33%
COc1ccc(CNC(=O)CSc2n[nH]c(N)n2)cc1OC -7.77%
COc1ccc(Cn2ccn(CC(=O)Nc3cc(C)ccc3C)c(=O)c2=O)cc1 -11.5%
COc1ccc(N2CCN(C(=O)C3CCN(C(=O)c4ccccc4Cl)CC3)CC2)cc1 -15.7%
Cc1ccccc1C(=O)NCc1nc(-c2ccc(Cl)cc2)no1 -14.9%
Cc1ccc(S(=O)(=O)NC2CCCCCC2)cc1 0%
CN(c1ccc2nc3ccccc3c(=O)n2n1)C1CCCCC1 4.35%
CCc1nn(CCCC(=O)NCc2ccccc2OC)c(=O)c2cc3occc3n12 4.03%
Cc1nc2ccn(Cc3cccs3)c(=O)c2cc1C(=O)NCc1ccc(Cl)cc1 -15.3%

Potency, active:
S=c1[nH]nc(-c2cccs2)n1/N=C/c1cccs1 10 µM
Clc1cccc(Cl)c1OCCOCCNCc1ccccc1 20 µM
O=C1C(Cl)=C(Oc2ccccc2)C(=O)c2ccccc21 1 µM
Cc1nc([N+](=O)[O-])nn1C12CC3CC(CC(Br)(C3)C1)C2 56.2 µM
COc1ccc(C2Nc3ccccc3C(=O)N2Cc2ccco2)cc1COc1cccc(NC(C)=O)c1 (centres undefined) 50.1 µM
O=c1[nH]c2ccccc2n2c(-c3ccccc3)nnc12 7.94 µM and 5.62 µM
COc1ccccc1C1=Nc2cccc3cccc(c23)N1 50.1 µM
COc1ccc(CCNC(=O)COC(=O)c2ccc[nH]c2=O)cc1 31.6 µM
Oc1ccc(N=Cc2sc3ccccc3c2Cl)cc1 50.1 µM
Cc1ccc(NC(=S)Nc2ncccc2C)c(C)c1 56.2 µM
O=C(CC(NCc1cccnc1)C(=O)O)Nc1ccc(O)cc1 (centres undefined) 25.1 µM
OCCN(Cc1ccccc1)Cc1ccc(Cl)cc1 10 µM
Cc1cccc(N2CCN(C3=C(c4ccccc4)C(=O)c4ccccc43)CC2)c1C 5.62 µM
Cc1cc(C)n2nc(SCC(=O)NC(=O)NCc3ccco3)nc2n1 20 µM
O=c1cc2nc(-c3ccccc3)nc(SCCOc3ccc(Cl)cc3)n2[nH]1 56.2 µM
S=c1[nH]ccn1-c1ccc(Cl)cc1 10 µM
Fc1ccccc1/C=N/n1c(-c2cccnc2)n[nH]c1=S 3.98 µM
O=[N+]([O-])c1ccc(Oc2ccc(F)cc2Br)c2ccncc12 44.7 µM

— PubChem BioAssay AID504339 (National Center for Advancing Translational Sciences (NCATS), 2011)
